Among the data in PubChem BioAssay (NCATS) are activity change, negative = cytotoxicity and Potency values, retold here.

Records with an inconclusive call do not appear. Where a call stands in place of a potency, no number is given. The source made the active and inactive calls. The call rests on the fitted dose curve; in most records, active means well fitted cell-killing curve with a large enough effect; inconclusive means small, poorly fitted or top-dose-only effect, or effect the other way; inactive means flat fitted curve, though single readings scatter.
Potency means the concentration at half of the fitted maximal effect.

For this assay, the system named is Es-2. Kind of assay: Primary qHTS to identify gynecologic anti-cancer compounds using libraries of approved drugs and bioactive compounds (AID 1345084). Further: nearly all actives have a fitted effect of over 55% in size. Conditions: Gynecologic cancer cell panel viability, ATPlite luminescence, 48 h; series mostly up to 57.5 µM. In a few lines:
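Cell viability after 48 h drug treatment, ATPlite luminescence readout; five doses.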
For `CC1OC(OC2C(O)COC(O[C@@H]3[C@@H](O)[C@@H](O)[C@H](OC4C(OC(=O)[C@]56CCC(C)(C)CC5C5=CCC7[C@@]8(C)C[C@H](O)[C@H](OC9OC(CO)C(O)C(O)C9O)[C@@](C)(CO)C8[C@H](O)C[C@@]7(C)[C@]5(C)CC6)OCC(O)C4O)O[C@H]3C)C2O)C(O)C(O)C1O` (stereo not given in full), the activity change, negative = cytotoxicity is -27.5% [at 6.55 µM] (inactive).
As for `CCCSc1nc(N[C@@H]2C[C@H]2c2ccc(F)c(F)c2)c2nnn([C@@H]3C[C@H](OCCO)[C@@H](O)[C@H]3O)c2n1`, the Potency result was “inactive”.
Regarding `C[C@H](Oc1cc(-n2cnc3ccc(CN4CCN(C)CC4)cc32)sc1C(N)=O)c1ccccc1C(F)(F)F`, the Potency was 11.2 µM (active).
Consider `C[C@@H](O[C@H]1OCCN(Cc2nn(P(=O)(O)O)c(=O)[nH]2)[C@H]1c1ccc(F)cc1)c1cc(C(F)(F)F)cc(C(F)(F)F)c1`, for which the Potency entry was “inactive”.
For `COC1CC(=O)C23C(=O)NC(Cc4c[nH]c5ccccc45)C2C(C)C2(C)OC2C3/C=C/CC(C)CC1O` (stereo not given), the Potency entry is “inactive”.
In the case of `Cc1cc(OCCCS(C)(=O)=O)cc(C)c1-c1cccc(COc2ccc(C3=CC(=O)NS3=O)cc2)c1` (stereo not given), the Potency entry was “inactive”.
Consider `C=C1[C@H]2CC[C@H](C(=O)O)[C@@]23CC[C@H](C3)C1(C)C`, for which the Potency result is “inactive”.
In the case of `Cn1ncc(Cl)c1-c1cc(C(=O)N[C@H](CN)Cc2ccc(F)c(F)c2)sc1Cl`, the Potency entry is “inactive”.
Still for that read-out and setting: the entry for `C=CC(=O)N1CCCC(n2nc(-c3ccc(Oc4ccccc4)cc3)c3c(N)ncnc32)C1` (stereo not given) is “inactive”; for `C=C[C@@]1(C)CCC2C(=CCC3[C@]2(C)CCC[C@@]3(C)C(=O)O)C1` (stereo not given in full) it is “inactive”; for `COc1ccc(C[C@H]2COC(=O)[C@@H]2Cc2ccc(O[C@@H]3O[C@H](CO)[C@@H](O)[C@H](O)[C@H]3O)c(OC)c2)cc1OC` it is “inactive”.
As for `CCCc1cc(C)[nH]c(=O)c1CNC(=O)c1cc(-c2ccc(N3CCN(C(C)C)CC3)nc2)cc2c1cnn2C(C)C`, the Potency result was “inactive”.
Take `FC(F)(F)c1ccccc1-c1cc(C(F)(F)F)c2nc(C3=NOC4(CCCCC4)C3)[nH]c2c1`: the Potency result was “inactive”.
The same measure, in the same setting: the figure for `C=C1CC2OC(=O)C(=C)C2C(OC(=O)/C(C)=C\C)CC2(C)OC1=CC2=O` (stereo not given) is 10 µM (active).
On to `Nc1ncnc2c1nc(Cl)n2C1OC2COP(=O)(O)OC2C1O` (stereo not given), for which the Potency was 10 µM (active).
On the same count and under the same terms, the entry for `O=C(C1CCCCC1)N(CCN1CCN(c2ccccc2O)CC1)c1ccccn1` is “inactive”; for `Cn1sc(=O)n(Cc2ccccc2)c1=O` it is “inactive”.
Regarding `COC(CCc1ccc(O)cc1)CC(=O)CCc1ccc(O)cc1` (stereo not given), the Potency result was “inactive”.
For `NCC1CCN(c2nccc(-c3ccc4ccccc4c3)n2)CC1`, the Potency entry is “inactive”.
Same read-out and setting: the entry for `C[C@@H](N[C@H]1CCCC[C@@H]1NC(=O)c1ccc(Cl)cc1)c1cccc2ccccc12` is “inactive”.
Turning to `COC(=O)CC1OC(C)C2=C(O)c3c(O)cccc3C(=O)C23OC13` (stereo not given), the Potency was 10 µM (active).
Regarding `C/C=C(/C)C(=O)O[C@H]1[C@H](OC(=O)/C(C)=C\C)[C@@]23C(CC1(C)C)[C@]1(CCC4[C@@]5(C)CC[C@H](O[C@@H]6O[C@H](C(=O)O)[C@@H](O)[C@H](O[C@@H]7O[C@H](CO)[C@H](O)[C@H](O)[C@H]7O[C@@H]7O[C@@H](C)[C@H](O)[C@@H](O)[C@H]7O[C@@H]7OC[C@@H](O)[C@H](O)[C@H]7O)[C@H]6O[C@@H]6O[C@H](CO)[C@H](O)[C@H](O)[C@H]6O)C(C)(C)C5CC[C@@]4(C)[C@]1(C)C[C@H]2O)O[C@H]3O` (stereo not given in full), the activity change, negative = cytotoxicity is 0.581% [at 6.55 µM] (inactive).
Consider `Nc1nc2c(ncn2C2OC3COP(=O)(O)OC3C2O)c(=O)[nH]1` (stereo not given), for which the Potency result is “inactive”.
Take `CC(F)(F)CN1CCOc2c(nn(-c3ccccc3Cl)c2-c2ccc(Cl)cc2)C1=O`: the Potency result is “inactive”.
On to `CN[C@@H]1[C@H](O[C@H]2[C@H](O[C@@H]3[C@@H](O)[C@H](O)[C@@H](N=C(N)N)[C@H](O)[C@H]3N=C(N)N)O[C@@H](C)[C@]2(O)CO)O[C@@H](CO)[C@H](O)[C@H]1O`, for which the Potency result is “inactive”.
